Test [1] in a line: qHTS assay to identify small molecule agonists of the estrogen receptor alpha (ER-alpha) signaling pathway in the presence of an antagonist - cell viability counter screen (AID 1259386).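 Also: cells exposed to compounds for 22 h at 37 °C before the viability read; nearly all actives have a fitted effect of over 30% in size.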 Also: potency is read from the fitted curve at half-maximal effect. The procedure, abridged:
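In this counter screen, compound effects on VM7Luc4E2 viability were tested in the presence of the antagonist ICI-182,780 at 10.0nM final. Compounds were dosed at 15 concentrations, exposure lasted 22hr, and the CellTiter-Fluor signal was read.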

The nature of test [2]: qHTS assay to identify small molecule antagonists of the progesterone receptor (PR) signaling pathway - cell viability counter screen (AID 1346798). Also: series mostly up to about 92 µM; nearly all actives have a fitted effect of over 50% in size. In short, it runs like this: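 Measures cytotoxicity in parallel with the PR antagonist reporter read: HEK293T PR-UAS-bla cells get compound and R5020 for 16 hr, and remaining viable cells are quantified by CellTiter-Glo luminescence.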

Test [3] is described as follows: qHTS assay to identify small molecule agonists of the progesterone receptor (PR) signaling pathway - cell viability counter screen (AID 1346799; calls by dose curve; also: nearly all actives have a fitted effect of over 45% in size). The procedure, abridged:
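Using the same plates as the PR reporter screen, HEK293T PR-UAS-bla cells received compounds for 16 hr at 37C and were then lysed with CellTiter-Glo; luminescence was read 30 min later at room temperature.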

A short description of test [4]: qHTS assay to identify small molecule agonists of the TGF-beta/Smad signaling pathway - cell viability counter screen (AID 1346829). Also: top concentration of the series differs between compounds; nearly all actives have a fitted effect of over 45% in size. The procedure, abridged: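 SBE-bla HEK 293T cells plated overnight, compound exposure 5 hr at 37 C. Viability read in the same wells by CellTiter-Glo luminescence after 30 min at room temperature, following the beta-lactamase read.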

Test [5] concerns the target Thyrotropin-releasing hormone receptor (Homo sapiens) (UniProt P34981). The test can be described thus: qHTS assay to identify small molecule antagonists of the thyrotropin-releasing hormone receptor (TRHR) signaling pathway (AID 1346877; active = well fitted inhibition curve with a large enough effect in the repeat runs, not every such curve was filed as active; also: series mostly up to about 51 µM). The procedure, abridged:
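Kinetic fluorescence (3 min, 1 s resolution) following stimulation with TRH at 1 nM final; HEK293 cells bearing human TRHR; 5 min compound preincubation at RT; concentration-response over 15 points, triplicates.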

Test [6] has the same target. The test can be described thus: qHTS assay to identify small molecule agonists of the thyrotropin-releasing hormone receptor (TRHR) signaling pathway (AID 1346891; calls by dose curve;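 also: HEK293 cells expressing TRHR with calcium dye readout; series mostly up to about 58 µM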). In short, it runs like this: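 Overnight-plated (18 h, 37 °C, 5% CO2) TRHR-Hek293 cells; 2 h calcium dye at 37 °C; compound in DMSO; 3-min kinetic fluorescence read.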
Test [7] is described as follows: Caspase-3/7 induction in HepG2 cells by small molecules, qHTS assay (AID 1346978). Also: nearly all actives have a fitted effect of over 15% in size. The procedure, abridged: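 Wild-type HepG2 cells (2,000/well) were settled 5 h at 37 C, 5% CO2, then exposed to compounds in DMSO for 17 h. Caspase-3/7 activity was read by luminescence 30 min after adding Caspase-Glo 3/7 reagent at room temperature.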
Test [8] is described as follows: Caspase-3/7 induction in CHO-K1 cells by small molecules, qHTS cell viability counter screen (AID 1346979). Also: nearly all actives have a fitted effect of over 35% in size. Also: potency is read from the fitted curve at half-maximal effect. The procedure, abridged: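 Multiplexed with Caspase-Glo 3/7 in CHO-K1 cells, this counter screen added CellTiter-Fluor after 16hr of compound exposure and recorded fluorescence 1hr later.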
A short description of test [9]: Caspase-3/7 induction in CHO-K1 cells by small molecules, qHTS assay (AID 1346980). Also: nearly all actives have a fitted effect of over 15% in size. The procedure, abridged: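 Wild-type cells were seeded at 1,500 per well and settled 5 hr at 37 C, 5% CO2, then exposed to DMSO-dissolved compounds for 17 hr. Caspase-Glo 3/7 reagent was added, and luminescence was read after 30min at room temperature.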
Test [10] is described as follows: Caspase-3/7 induction in HepG2 cells by small molecules, qHTS cell viability counter screen (AID 1346981). Also: nearly all actives have a fitted effect of over 30% in size. Also: potency is read from the fitted curve at half-maximal effect. In short, it runs like this: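 In this quantitative HTS counter screen, compounds delivered in DMSO were left on unmodified HepG2 cells for 16 hr at 37 C. Viability was then determined fluorometrically with CellTiter-Fluor, in parallel with caspase-3/7 induction in the same wells.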

Test [11] concerns the target Nuclear receptor subfamily 1 group I member 2 (Homo sapiens) (UniProt O75469). Briefly: Human pregnane X receptor (PXR) small molecule agonists, qHTS assay (AID 1346982). Also: nearly all actives have a fitted effect of over 35% in size. Also: potency is read from the fitted curve at half-maximal effect. In short, it runs like this: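 Reporter HepG2 cells expressing PXR-Luc are cultured in charcoal-stripped FBS (5%), treated with compounds for 24 hr at 37 C, and assayed by ONE-Glo luminescence after 30 min at room temperature.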

Test [12] concerns the target Nuclear receptor subfamily 1 group I member 2 (Rattus norvegicus) (UniProt Q9R1A7). The test can be described thus: Rat pregnane X receptor (rPXR) activation by small molecules, qHTS assay (AID 1346983). Also: nearly all actives have a fitted effect of over 20% in size. The conditions noted are these: rPXR luciferase reporter cells, One-Glo luminescence, 24 h; max activation: stronger effect = higher value. In short, it runs like this:
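Cell-based rPXR luciferase reporter assay, 2,000 cells per well, rested 5hr at 37 C before compound addition in DMSO, then 24 hr at 37 C. One-Glo reagent was added and luminescence read after 30 min at room temperature.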

Test [13] concerns the target Nuclear receptor subfamily 1 group I member 2 (Homo sapiens) (UniProt O75469). Briefly: CYP3A4 induction through human pregnane X receptor (PXR) by small molecules, qHTS assay (AID 1346984). Also: nearly all actives have a fitted effect of over 40% in size. The procedure, abridged: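 Induction measured in HepG2-based DPX-2 cells co-expressing human PXR and a CYP3A4 promoter-driven luciferase. After a 24-hour compound exposure, cells received CYP3A4 luciferin substrate at 3uM final for 3 hours, and light output was then recorded.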

For test [14] the target is unchanged. The test can be described thus: Human pregnane X receptor (PXR) activation by small molecules, qHTS assay (AID 1346985). Also: nearly all actives have a fitted effect of over 40% in size. The procedure, abridged:
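DPX-2 cells (HepG2 co-transfected with a PXR response element and a CYP3A4-promoter luciferase construct) were seeded at 2,000 per well, rested 5 hr at 37C, then exposed to DMSO-dissolved compounds for 24 hr. Activation was read as luciferase luminescence.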

For test [15], the target named is Progesterone receptor (Homo sapiens) (UniProt P06401). The test can be described thus: qHTS assay to identify small molecule antagonists of the progesterone receptor (PR) signaling pathway (AID 1346795; active = well fitted inhibition curve with a large enough effect in the signal ratio in the repeat runs, not every such curve was filed as active; the % refers to the signal ratio). The procedure, abridged: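 Screening used a GripTite HEK293T line with PR-responsive UAS-beta-lactamase. Cells were challenged with compound in the presence of 1 nM R5020 final for 16 hr at 37C; B/G FRET substrate, 2 hr room temperature, fluorescence.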

A short description of test [16]: qHTS assay to identify small molecule antagonists of the TGF-beta/Smad signaling pathway - cell viability counter screen (AID 1346824). Also: nearly all actives have a fitted effect of over 50% in size. The procedure, abridged:
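SBE-bla HEK 293T cells were plated overnight at 37 C, then given compounds in DMSO plus TGF-beta1 (added as 0.25 ng/mL solution) for 5 hr. After the bla read, CellTiter-Glo was added to the same wells and luminescence read after 30 min at room temperature.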

Test [17] in a line: qHTS assay to identify small molecule agonists of the TGF-beta/Smad signaling pathway (AID 1346859; active = well fitted activation curve with a large enough effect in the signal ratio in the repeat runs, not every such curve was filed as active; the % refers to the signal ratio; also: series mostly up to about 77 µM). The procedure, abridged: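 Beta-lactamase reporter activity downstream of Smad binding elements was measured in stably transfected HEK 293T cells; compounds were incubated for 5 hr, substrate for 2 hr at room temperature.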
In test [18] the target is Progesterone receptor (Homo sapiens) (UniProt P06401). Briefly: qHTS assay to identify small molecule agonists of the progesterone receptor (PR) signaling pathway (AID 1346784; calls by dose curve; also: nearly all actives have a fitted effect of over 30% in size). In short, it runs like this: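 Seed PR-UAS-bla HEK 293T cells (2% charcoal-stripped FBS), incubate 6 hr at 37C; add compounds in DMSO, 16 hr at 37C; add LiveBLAzer B/G substrate, 2 hr RT; read fluorescence intensity.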

Test [19] in a line: Human pregnane X receptor (PXR) small molecule agonists, qHTS cell viability counter screen (AID 1346977). Also: nearly all actives have a fitted effect of over 50% in size. In short, it runs like this: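 After a 5hr pre-incubation, PXR-Luc HepG2 cells received compounds plus positive control in DMSO and were kept 24hr at 37C. Cell viability was quantified by fluorescence from CellTiter-Fluor added for the final hour.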

Unmarked numbers belong to inactive results. Inconclusive results are not listed. Calls of active or inactive are those of the source. Unless noted, calls follow the shape of the dose curve; as a rule, active = well fitted curve in the direction sought with a large enough effect in the repeat runs; inconclusive = weak or mixed curves; inactive = no such curve, though single readings can be large; an effect the other way counts as inactive or inconclusive.
% is scaled to controls: 0 for no effect and ±100 for the full control effect.

Progesterone receptor (Homo sapiens), sequence (P06401 whole entry, looked up): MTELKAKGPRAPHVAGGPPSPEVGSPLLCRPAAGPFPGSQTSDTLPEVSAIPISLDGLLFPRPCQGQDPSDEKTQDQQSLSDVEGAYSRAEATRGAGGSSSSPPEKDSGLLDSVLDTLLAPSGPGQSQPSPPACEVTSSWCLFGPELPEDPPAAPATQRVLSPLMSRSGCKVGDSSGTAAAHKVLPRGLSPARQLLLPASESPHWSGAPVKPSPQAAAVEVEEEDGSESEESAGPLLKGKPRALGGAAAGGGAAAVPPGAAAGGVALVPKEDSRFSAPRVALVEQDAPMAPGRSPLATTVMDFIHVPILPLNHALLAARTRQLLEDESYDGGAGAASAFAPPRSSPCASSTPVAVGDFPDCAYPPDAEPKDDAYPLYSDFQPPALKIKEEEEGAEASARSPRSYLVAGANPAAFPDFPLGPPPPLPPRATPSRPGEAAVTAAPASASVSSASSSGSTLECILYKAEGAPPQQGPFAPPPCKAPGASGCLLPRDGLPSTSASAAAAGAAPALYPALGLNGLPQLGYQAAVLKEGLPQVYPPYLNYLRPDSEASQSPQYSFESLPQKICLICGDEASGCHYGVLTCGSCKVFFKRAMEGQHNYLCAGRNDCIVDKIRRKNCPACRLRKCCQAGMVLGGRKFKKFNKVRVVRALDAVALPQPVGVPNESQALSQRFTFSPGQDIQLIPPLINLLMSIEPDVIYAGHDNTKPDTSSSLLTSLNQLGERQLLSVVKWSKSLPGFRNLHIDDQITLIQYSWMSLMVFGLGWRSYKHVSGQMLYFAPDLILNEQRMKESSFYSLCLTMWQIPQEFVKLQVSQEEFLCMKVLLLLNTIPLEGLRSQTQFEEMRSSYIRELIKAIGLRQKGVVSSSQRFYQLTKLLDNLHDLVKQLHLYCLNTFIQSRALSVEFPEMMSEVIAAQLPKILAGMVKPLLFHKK
Nuclear receptor subfamily 1 group I member 2 (Homo sapiens), sequence (O75469 whole entry, looked up): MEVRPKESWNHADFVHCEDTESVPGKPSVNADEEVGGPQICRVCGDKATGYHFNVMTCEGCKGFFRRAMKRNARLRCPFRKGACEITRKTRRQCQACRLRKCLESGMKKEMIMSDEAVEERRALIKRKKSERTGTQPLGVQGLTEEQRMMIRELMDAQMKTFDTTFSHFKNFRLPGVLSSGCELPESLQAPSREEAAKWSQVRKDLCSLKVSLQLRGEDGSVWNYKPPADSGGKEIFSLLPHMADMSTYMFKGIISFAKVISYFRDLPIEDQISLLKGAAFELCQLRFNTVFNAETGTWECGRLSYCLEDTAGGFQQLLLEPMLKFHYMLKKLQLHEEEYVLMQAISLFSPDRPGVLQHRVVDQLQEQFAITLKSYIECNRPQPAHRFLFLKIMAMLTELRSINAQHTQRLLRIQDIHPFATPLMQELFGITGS
Nuclear receptor subfamily 1 group I member 2 (Rattus norvegicus), sequence (Q9R1A7 whole entry, looked up): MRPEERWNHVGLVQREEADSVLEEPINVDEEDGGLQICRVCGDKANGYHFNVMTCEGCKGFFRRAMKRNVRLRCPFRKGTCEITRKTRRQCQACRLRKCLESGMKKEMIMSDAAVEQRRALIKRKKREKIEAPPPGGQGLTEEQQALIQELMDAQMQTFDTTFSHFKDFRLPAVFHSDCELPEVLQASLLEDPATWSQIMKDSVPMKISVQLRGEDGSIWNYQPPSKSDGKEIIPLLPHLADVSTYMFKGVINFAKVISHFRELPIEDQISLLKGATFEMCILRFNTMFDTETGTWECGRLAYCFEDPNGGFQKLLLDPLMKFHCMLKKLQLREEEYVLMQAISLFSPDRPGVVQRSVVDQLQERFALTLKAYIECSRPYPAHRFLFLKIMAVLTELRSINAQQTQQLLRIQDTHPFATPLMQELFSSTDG
Thyrotropin-releasing hormone receptor (Homo sapiens), sequence (P34981 whole entry, looked up): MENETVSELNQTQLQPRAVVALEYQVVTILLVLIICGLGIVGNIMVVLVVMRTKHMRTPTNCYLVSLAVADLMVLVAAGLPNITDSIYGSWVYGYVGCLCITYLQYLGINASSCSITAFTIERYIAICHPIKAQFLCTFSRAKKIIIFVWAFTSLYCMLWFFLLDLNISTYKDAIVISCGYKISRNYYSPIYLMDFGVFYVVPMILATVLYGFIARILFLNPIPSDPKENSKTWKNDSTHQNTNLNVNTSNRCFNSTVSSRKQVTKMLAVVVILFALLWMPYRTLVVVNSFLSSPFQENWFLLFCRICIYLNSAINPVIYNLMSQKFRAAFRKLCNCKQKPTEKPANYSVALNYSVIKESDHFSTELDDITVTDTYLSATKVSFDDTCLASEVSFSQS

Take `C[C@H]1c2cccc(O)c2C(O)=C2C(=O)[C@]3(O)C(O)=C(C(N)=O)C(=O)[C@@H](N(C)C)[C@@H]3[C@@H](O)[C@@H]21`: the Potency result in [1], in test [2], in test [3], in test [4], in test [6] and in test [7] was “inactive” each time. Besides, the Potency result in test [8], in test [9], in [10], in test [11], in test [13] and in test [14] was “inactive” each time. The result in [5] was inactive. The max activation in test [12] is -4.08%.

As to `CC(=O)Nc1cc(S(=O)(=O)O)cc2cc(S(=O)(=O)O)c(N=Nc3ccccc3)c(O)c12`, the values for the Potency in test [1], in test [8] and in test [10] were 17.2 µM (active), 27.3 µM (active) and 24.3 µM (active), respectively. Moreover, the Potency result in test [15], in [2], in test [3], in test [16], in test [4] and in [17] was “inactive” each time. The Potency result in test [6], in test [7], in [9] and in [11] was “inactive” in each case. The call in [5] was inactive.

Take `CCCCN1CCCC1C(=O)Nc1c(C)cc(C)cc1C` (stereo unspecified): the Potency entry in test [1], in test [18], in [2], in test [3], in test [16] and in [4] was “inactive” each time. The Potency result in test [17], in test [6], in test [19], in test [7], in test [8] and in test [9] was “inactive” each time. In addition, the Potency result in [10] was “inactive”. Moreover, the molecule was classed as inactive in test [5]. Besides, the max activation in test [12] was 14.6%.

With `CN1C(C(=O)Nc2ccccn2)=C(O)c2sccc2S1(=O)=O`, the Potency entry in [18], in test [15], in test [2], in test [16], in [4] and in test [17] was “inactive” throughout. In addition, the Potency entry in [6], in test [19], in test [7], in test [9], in [10] and in test [11] was “inactive” in each case. For the same molecule, the Potency entry in test [13] and in [14] was “inactive” in each case. Besides, the outcome in [5] was inactive. Further, the max activation in test [12] was -1.49%.

In the case of `O=C1Cc2ccccc2N1c1c(Cl)cccc1Cl`, the Potency entry in test [1], in test [18], in [16], in test [4], in [17] and in test [19] was “inactive” throughout. Further, the Potency result in test [7] and in [9] was “inactive” each time. Moreover, the Potency in test [11] is 9.69 µM (active).

For the molecule `C=COCC(C)C`, the Potency result in test [1], in test [2], in test [3], in test [16], in test [4] and in test [17] was “inactive” each time. Moreover, the Potency entry in [6], in test [7], in test [8], in [9], in [10] and in [11] was “inactive” in each case. Moreover, in [5], the molecule was classed as inactive.

Source of the values: PubChem BioAssay (Tox21).
